# B1: unnamed (peptide)
# chain: VFQFQMPTTPISTKM
# Key:
# Assay in all cases: SPOT peptide array binding signal intensity (averaged, normalized) (arbitrary units (background-subtracted, floor 0; scale differs between SH3 domains)); higher = stronger binding of the SH3 domain to the peptide
# ScBbc1 = biological target: ScBbc1
# Summary of the method: (§1)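 The binding signal is the normalized, background-subtracted spot intensity averaged over replicates; its arbitrary units differ between domains. It was obtained by incubating 10 μg/ml GST-fused SH3 domains from four yeast species overnight at 4°C in TBS-based blocking buffer on cellulose membranes with synthetic 15-mer peptides, cysteines replaced by serines, then detecting with anti-GST antibody, HRP anti-mouse secondary and luminol.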
# ScBem1-D1 = biological target: ScBem1-D1
# Summary of the method: as §1
# ScBzz1-D1 = biological target: ScBzz1-D1
# Summary of the method: as §1
# ScBzz1-D2 = biological target: ScBzz1-D2
# Summary of the method: as §1
# ScCyk3 = biological target: ScCyk3
# Summary of the method: as §1
# ScFus1 = biological target: ScFus1
# Summary of the method: as §1
# ScHof1 = biological target: ScHof1
# Summary of the method: as §1
# ScHse1 = biological target: ScHse1
# Summary of the method: as §1
# ScLsb1 = biological target: ScLsb1
# Summary of the method: as §1
# ScLsb2 = biological target: ScLsb2
# Summary of the method: as §1
# ScLsb3 = biological target: ScLsb3
# Summary of the method: as §1
# ScLsb4 = biological target: ScLsb4
# Summary of the method: as §1
# ScMyo3 = biological target: ScMyo3
# Summary of the method: as §1
# ScMyo5 = biological target: ScMyo5
# Summary of the method: as §1
# ScNbp2 = biological target: ScNbp2
# Summary of the method: as §1
# ScPex13 = biological target: ScPex13
# Summary of the method: as §1
# ScRvs167 = biological target: ScRvs167
# Summary of the method: as §1
# ScSho1 = biological target: ScSho1
# Summary of the method: as §1
# ScSla1-D1-D2 = biological target: ScSla1-D1-D2
# Summary of the method: as §1
# ScSla1-D3 = biological target: ScSla1-D3
# Summary of the method: as §1
# SpAbp1-D1 = biological target: SpAbp1-D1
# Summary of the method: as §1
# SpBbc1 = biological target: SpBbc1
# Summary of the method: as §1
# SpBzz1-D1 = biological target: SpBzz1-D1
# Summary of the method: as §1
# SpBzz1-D2 = biological target: SpBzz1-D2
# Summary of the method: as §1
# SpCyk3 = biological target: SpCyk3
# Summary of the method: as §1
# SpHof1 = biological target: SpHof1
# Summary of the method: as §1
# SpHof1-2 = biological target: SpHof1-2
# Summary of the method: as §1
# SpHof1-3 = biological target: SpHof1-3
# Summary of the method: as §1
# SpHse1 = biological target: SpHse1
# Summary of the method: as §1
# SpLsb1 = biological target: SpLsb1
# Summary of the method: as §1
# SpLsb4 = biological target: SpLsb4
# Summary of the method: as §1
# SpMyo1 = biological target: SpMyo1
# Summary of the method: as §1
# SpNbp2 = biological target: SpNbp2
# Summary of the method: as §1
# SpPex13 = biological target: SpPex13
# Summary of the method: as §1
# SpRvs167 = biological target: SpRvs167
# Summary of the method: as §1
# SpSla1-D1-D2 = biological target: SpSla1-D1-D2
# Summary of the method: as §1
# SpSla1-D3 = biological target: SpSla1-D3
# Summary of the method: as §1
binder,measurement,setting,value
B1,SPOT peptide array binding signal intensity,ScBbc1,≤ 0
same,SPOT peptide array binding signal intensity,ScBem1-D1,1
same,SPOT peptide array binding signal intensity,ScBzz1-D1,10
same,SPOT peptide array binding signal intensity,ScBzz1-D2,25
same,SPOT peptide array binding signal intensity,ScCyk3,13
same,SPOT peptide array binding signal intensity,ScFus1,327
same,SPOT peptide array binding signal intensity,ScHof1,≤ 0
same,SPOT peptide array binding signal intensity,ScHse1,254
same,SPOT peptide array binding signal intensity,ScLsb1,46.5
same,SPOT peptide array binding signal intensity,ScLsb2,≤ 0
same,SPOT peptide array binding signal intensity,ScLsb3,282
same,SPOT peptide array binding signal intensity,ScLsb4,124
same,SPOT peptide array binding signal intensity,ScMyo3,20.8
same,SPOT peptide array binding signal intensity,ScMyo5,8
same,SPOT peptide array binding signal intensity,ScNbp2,636
same,SPOT peptide array binding signal intensity,ScPex13,186
same,SPOT peptide array binding signal intensity,ScRvs167,11.8
same,SPOT peptide array binding signal intensity,ScSho1,530
same,SPOT peptide array binding signal intensity,ScSla1-D1-D2,245
same,SPOT peptide array binding signal intensity,ScSla1-D3,228
same,SPOT peptide array binding signal intensity,SpAbp1-D1,21
same,SPOT peptide array binding signal intensity,SpBbc1,2.5
same,SPOT peptide array binding signal intensity,SpBzz1-D1,324
same,SPOT peptide array binding signal intensity,SpBzz1-D2,4.25
same,SPOT peptide array binding signal intensity,SpCyk3,4
same,SPOT peptide array binding signal intensity,SpHof1,52.5
same,SPOT peptide array binding signal intensity,SpHof1-2,36.5
same,SPOT peptide array binding signal intensity,SpHof1-3,18.5
same,SPOT peptide array binding signal intensity,SpHse1,456
same,SPOT peptide array binding signal intensity,SpLsb1,4.5
same,SPOT peptide array binding signal intensity,SpLsb4,349
same,SPOT peptide array binding signal intensity,SpMyo1,85.5
same,SPOT peptide array binding signal intensity,SpNbp2,272
same,SPOT peptide array binding signal intensity,SpPex13,124
same,SPOT peptide array binding signal intensity,SpRvs167,27
same,SPOT peptide array binding signal intensity,SpSla1-D1-D2,3
same,SPOT peptide array binding signal intensity,SpSla1-D3,297
